A selection: hits, their analogues and other compounds. The true share with any hit is near 3.6%.
3CLpro inhibitor: SARS-CoV 3CLpro protease inhibitors, primary screen, biochemical, quenched FRET; Replicase polyprotein 1ab (Severe acute respiratory syndrome coronavirus), P0C6X7; hit rate 0.14% among 290,000; recombinant SARS-CoV 3CLpro, quenched FRET peptide cleavage; AID 1706, 2009; inhibition, % at 6 µM; in the data active means inhibition above about 12%
Bead autofluor: compound fluorescence in toxin protease inhibitor counterscreen. compound autofluorescence counterscreen, microsphere flow cytometry; active compounds read high. fluorescence intensity (concentration not given with the values). hit rate 3.1% among 360,000. AID 624483; in the data active means fluorescence intensity above about 16000; inconclusive means no clear call, values can overlap the other calls
BJeLR lethal: MLPCN primary cell-based screen for lethality selective to Ras in HRASV12 cells; BJeLR (HRASV12) viability, CellTiter-Glo ATP luminescence, 48 h; hit rate 0.17% among 300,000; inhibition, % (no concentration beside the values); in the data active means inhibition above about 50%; inconclusive means no clear call, values can overlap the other calls
BoNT-A LC inh2: BoNT/A light chain protease inhibitors, primary screen, biochemical, flow cytometry, MLPCN library | multiplex microsphere protease substrate cleavage | inhibition, % at 10 µM | hit rate 0.17% among 360,000 | AID 588499, 2011
Anthrax LF prot: Bacillus anthracis LF protease inhibitors, primary screen, biochemical, multiplex microsphere, MLPCN library; Lethal factor (Bacillus anthracis), P15917; multiplex microsphere protease cleavage assay; inhibition, % at 10 µM; hit rate 0.12% among 360,000
BoNT F protease: BoNT/F light chain protease inhibitors, primary screen, biochemical, flow cytometry, MLPCN library. Botulinum neurotoxin type F light chain protease (Clostridium botulinum). Multiplex microsphere protease cleavage assay. inhibition, % at 10 µM. hit rate 0.22% among 360,000; in the data active means inhibition above about 35%, passing the limit was not always enough; inconclusive means no clear call, values can overlap the other calls
Numbers stand for hits; – = inactive; ? = inconclusive; · = not tested or not shown. Unless noted, no stated cut-off is given here; in the data, active means inhibition above about 30%; inconclusive means no clear call, values can overlap the other calls; inactive means below that.

SMILES | 3CLpro inhibitor | Bead autofluor | BJeLR lethal | BoNT-A LC inh2 | Anthrax LF prot | BoNT F protease
O=C(Nc1ccc(Oc2ccccc2)nc1)C1CCCCN1Cc1ccc(OCCO)cc1 (stereo unspecified) | – | – | – | – | – | –
Cc1ccc(NC(=O)c2ccc(OC(F)F)cc2)cc1S(=O)(=O)N(C)C | – | – | – | – | – | –
COc1cc(/C=C(/C#N)C(=O)NCCc2c[nH]c3ccccc23)ccc1OCc1ccccc1F | – | 23745 | – | – | – | –
COCc1n[nH]c(=S)n1-c1cccc2ccccc12 | – | 23066 | · | – | – | –
CCn1c2ccccc2c2cc(NC(=O)c3cccc(OC)c3OC)ccc21 | – | – | – | – | – | –
CC(=O)c1c(C(C)=O)c(C)n(-c2ccc(O)cc2)c1C | – | 21526 | – | – | – | –
COc1cccc2nc3c(C(=O)NCCN(C)C)cccc3cc12 | · | – | · | – | – | –
COc1ccc(-c2cc(C(=O)Nc3cc(C)nn3-c3ccccc3)no2)cc1 | – | – | – | – | – | –
NC(=O)CSc1nnc(-c2ccc(S(=O)(=O)N3CCCC3)cc2)o1 | – | – | – | – | – | –
CCCSC1=C(C#N)C(c2ccccc2OCC)CC(=O)N1 (stereo unspecified) | – | 23587 | – | – | – | –
COc1cccc(NC(=O)CN(C)C(=O)c2ccc3ccccc3c2)c1 | – | 23982 | – | – | – | –
O=C(O)c1cc(-c2ccc(Cl)cc2)n(-c2ccc(F)cc2)n1 | – | – | – | – | – | –
Cc1ccc(C)c(NC(=O)CSc2nnc(-c3ccncc3)n2N)c1 | – | 21109 | – | – | – | –
CCN(C(=O)c1ccc(NC(C)=O)cc1)c1ccccc1 | – | 21341 | – | – | – | –
S=c1nc(-c2ccccc2)c(-c2ccccc2)n[nH]1 | – | – | – | – | – | –
Cc1ccc2c(c1)CCCN2C(=O)c1cccs1 | – | 20191 | – | – | – | –
Cc1ccc(CNC(=O)CCC(=O)c2cccs2)cc1 | – | 22864 | – | – | – | –
CCN(CC(=O)Nc1c(F)cccc1F)C(=O)CCc1nc2cc(S(=O)(=O)N3CCOCC3)ccc2n1C | · | – | – | – | – | –
CCC(=O)Oc1ccc(-c2nc(-c3cccnc3)no2)cc1 | – | 20402 | – | – | – | –
O=c1nc(-c2ccccc2)c2cc(SC(F)F)ccc2[nH]1 | – | – | – | – | – | ?
CC(C)(C)OC(=O)NCCCC[C@H](NC(=O)c1nc[nH]c1C(=O)NC(c1ccccc1)c1ccccc1)C(=O)OC(C)(C)C | – | – | – | – | – | –
CCOC(=O)C1CCCN(S(=O)(=O)c2ccc3c(c2)N(C(C)=O)CCO3)C1 (stereo unspecified) | – | – | – | – | – | –
CC(C)Cc1ccc(-c2cc(=O)[nH][nH]2)cc1 | – | – | – | – | – | –
Cc1nc(N)nc(N)c1/C=C/C(C)(C)c1ccc(Cl)cc1 | – | – | 69 | – | – | –
COc1ccccc1/C=C/C(=O)c1ccc(Cl)cc1 | – | 24068 | – | – | – | –
SMILES | 3CLpro inhibitor | Bead autofluor | BJeLR lethal | BoNT-A LC inh2 | Anthrax LF prot | BoNT F protease
O=C(CCc1ccccc1)NNC(=O)COc1ccccc1 | – | 24872 | – | ? | – | –
Cc1cccc(NC(=O)c2sc3nc(-c4ccccc4)cn3c2C)n1 | – | – | – | – | – | –
COc1cc(NC(=O)C(C)N2CCN(C(=O)C3CC3)CC2)cc(OC)c1 (stereo unspecified) | · | – | · | – | – | –
Cc1c(NC(=O)C(C)Sc2ccc3ccccc3n2)c(=O)n(-c2ccccc2)n1C (stereo unspecified) | – | – | – | – | – | –
Nc1nnc(SCC(=O)c2ccc3c(c2)NC(=O)CO3)s1 | – | – | – | – | – | –
CCCCOc1ccc(C(=O)NCC(=O)N2CCN(C(=O)c3ccco3)CC2)cc1 | · | – | – | – | – | –
Cc1ccccc1CN(c1ccc(C(=O)NCc2cccnc2)cc1)S(C)(=O)=O | – | – | – | – | – | –
O=C(CSc1nnc(-c2cc3ccccc3cc2O)n1Cc1ccco1)N1CCc2ccccc2C1 | – | – | – | – | – | –
COc1c(C)cc(S(=O)(=O)N2CCCC2)c(C)c1C | – | 17139 | – | – | – | –
COc1ccc(-c2cc3nc(C)cc(N)n3n2)cc1 | – | – | 51 | – | – | –
CC(C)(C)c1cn(-c2ccc(F)cc2)c(=S)[nH]1 | – | 19889 | – | ? | – | –
CCc1ccccc1OCc1nc2ccc(S(=O)(=O)N3CCOCC3)cc2[nH]1 | – | – | – | – | – | –
Cc1ccc(C(C(=O)NCCc2ccccc2)N(C(=O)c2csnn2)C2CC2)cc1 (stereo unspecified) | – | – | – | – | – | –
O=C(CSc1ncnc2ccccc12)NCc1ccc2c(c1)OCO2 | – | – | – | – | – | –
O=C(COc1ccc(S(=O)(=O)N2CCCC2)cc1Cl)NC1CC1 | – | 24369 | – | – | – | –
COC(=O)c1c(C)oc2ccc(OC(=O)N3CCOCC3)cc12 | – | – | – | – | – | –
O=C(NCc1ccco1)c1cc(C(=O)C2CC2)c[nH]1 | – | 21145 | – | ? | – | –
CCC(C(=O)OC)n1cnc2c(nnn2-c2ccc(OC)cc2)c1=O (stereo unspecified) | – | – | – | – | – | –
COc1ccc(NC(=O)c2oc3ccccc3c2NC(=O)C2CC2)cc1 | – | 20675 | – | – | – | –
COc1ccccc1NC(=O)Cc1csc(NC(=S)Nc2ccc(C)cc2)n1 | – | 16561 | – | – | – | –
CCn1ncc(C2=NOC(C(=O)Nc3cc(OC)c(Cl)cc3OC)C2)c1C (stereo unspecified) | – | 18923 | – | – | – | –
O=S1OCCN1c1ccccc1 (stereo unspecified) | – | – | – | – | – | –
COc1ccc(C2=NOC(C(=O)NCc3cccnc3)C2)cc1 (stereo unspecified) | – | – | – | – | – | –
